Assay outcomes: PubChem, National Center for Advancing Translational Sciences (NCATS)
RORgamma inh: ROR gamma (mouse) transcription inhibition | AID 2551 | 310,000 tested, 5.4% active | Potency, µM (doses to about 53.6 µM), for inactives: top-dose activity change, negative = inhibition, most hits filed as inhibitors | Drosophila S2 Gal4-RORgamma UAS-luciferase reporter, 20 h; further: nearly all actives have a fitted effect of over 60% in size
Target sequence (P51450 whole entry, looked up, the tested form may be a part): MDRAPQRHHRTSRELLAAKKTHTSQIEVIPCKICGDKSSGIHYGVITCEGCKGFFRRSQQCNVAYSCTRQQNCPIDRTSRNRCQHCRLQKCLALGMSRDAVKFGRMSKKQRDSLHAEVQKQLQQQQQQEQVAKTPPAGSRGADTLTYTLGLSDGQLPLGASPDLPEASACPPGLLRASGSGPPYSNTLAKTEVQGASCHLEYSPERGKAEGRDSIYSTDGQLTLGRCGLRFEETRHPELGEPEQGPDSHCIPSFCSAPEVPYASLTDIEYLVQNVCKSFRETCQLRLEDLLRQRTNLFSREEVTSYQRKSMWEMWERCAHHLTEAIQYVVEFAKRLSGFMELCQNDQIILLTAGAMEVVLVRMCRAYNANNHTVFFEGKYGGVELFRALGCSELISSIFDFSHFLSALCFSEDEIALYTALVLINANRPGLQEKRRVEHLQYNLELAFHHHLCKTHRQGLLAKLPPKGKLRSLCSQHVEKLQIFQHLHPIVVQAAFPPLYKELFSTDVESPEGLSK
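Luminescence from a UAS-regulated Photinus luciferase reporter in stably transfected Drosophila Schneider cells is measured; decreased signal marks ROR gamma inhibition. Fusion expression is induced by 700 uM copper sulfate for 20 hr.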
TDP1 cell CPT: DT40-hTDP1 cell growth loss with CPT. chicken DT40 Tdp1-/-;hTDP1 cells + 20 nM CPT, ATP luminescence, 48 h. Potency, µM (top dose mostly 46.2 µM), for the others: at the top dose activity change, negative = growth inhibition, most hits filed as inhibitors. 420,000 tested, 12% active. AID 686979; further: nearly all actives have a fitted effect of over 55% in size
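Chicken DT40 Tdp1-/- cells complemented with human TDP1, 400 cells/well, exposed to compounds plus 20 nM camptothecin for at least 48 h at 37 C; viability read as ATP content by CellTiter-Glo luminescence.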
TDP1 block: inhibitors of human tyrosyl-DNA phosphodiesterase TDP1; recombinant TDP1, AlphaScreen DNA substrate cleavage; Q9NUW8; 350,000 tested, 0.28% active; Potency, µM (top dose mostly 130 µM), without a hit: at the top dose activity change, negative = inhibition, usual class: inhibitors; further: nearly all actives have a fitted effect of over 40% in size
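Tdp1 1 nM final; 15 min RT w/ cpd; substrate 15 nM, 5 min; beads 10 ug/ml, 10 min; AlphaScreen read. Neg ctrl: no enzyme.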
Gal4-VP16 FLuc: inhibits Gal4-VP16 luciferase reporter, ROR gamma counter-screen; Drosophila S2 Gal4-VP16 UAS-luciferase, luminescence, 20 h; Potency, µM (series often up to 53.6 µM), for inactives: at the highest dose activity, negative = inhibition, hits mostly inhibitors; 310,000 tested, 3.5% active; AID 2546;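 further: Gal4-VP16 expression switched on by copper sulfate through the metallothionein promoter; nearly all actives have a fitted effect of over 50% in size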
DT40 TDP1 no CPT: qHTS for Inhibitors of human tyrosyl-DNA phosphodiesterase 1 (TDP1): qHTS in cells in absence of CPT. DT40 Tdp1-/- hTDP1 cells, no CPT, ATP luminescence, 48 h. Potency, µM (top dose mostly 46.2 µM), for the others: at the highest dose activity change, negative = growth inhibition, usual class: inhibitors. 420,000 tested, 15% active; further: nearly all actives have a fitted effect of over 55% in size
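Compound effects on proliferation are scored in DT40 Tdp1-/-;hTDP1 cells in the absence of CPT. ATP levels (CellTiter-Glo luminescence) are recorded after a ≥48 hr, 37 °C incubation.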
Numbers without * were called inactive; ? = inconclusive; / = no result given; [ ] = dose if it differs, or a comment. In the library only some 19% were active in any assay of this set; here they are far more common. The call rests on the fitted dose curve; in most records, active means well fitted curve in the direction sought with a large enough effect; inconclusive means small, poorly fitted or top-dose-only effect, or another doubt; inactive means no such curve, though single readings can be large; an effect the other way counts as inactive or inconclusive. On the % scale 0 is the no-effect control and ±100 the full control effect; potency means the concentration at half of the fitted maximal effect.

SMILES	RORgamma inh	TDP1 cell CPT	TDP1 block	Gal4-VP16 FLuc	DT40 TDP1 no CPT
Cc1cccc(-c2nc3c4ccccc4n(CC(=O)Nc4cc(F)ccc4F)c(=O)n3n2)c1	/	-11.2%	5.2%	/	-21.8%
O=S(=O)(c1ccccc1)N1CCN(C(=S)Nc2ccc(F)cc2)CC1	-14.7%[10 µM]	-3.3%	-1.1%	2.2%	-11.3%
CCOC(=O)c1nc2ccccc2c(=O)[nH]1	24.2%	-9.2%	-2.6%	-16.3%	-2.2%
O=C(Nc1ccccc1C(=O)OCc1nnc(-c2ccccc2)o1)c1ccco1	-5.6%	-10.7%	5.1%	4.7%	-11.3%
CCOC(=O)c1ccc(S(=O)(=O)N2CCN(C3CCCC3)CC2)cc1	-2.4%	?	-11.1%	-2.9%	?
COc1ccc(S(=O)(=O)N2CCCN(CCC(=O)Nc3cccc(C(F)(F)F)c3)CC2)cc1	?	-19.5%	4.0%	?	-17.1%
CC(=O)Nc1ccc(CN2CCc3c([nH]c4ccccc34)C2c2ccccn2)cc1 (stereo not given)	-16.4%	?	3.7%	-13.3%	20.6µM*
CC(CCc1ccccc1)NC(=O)COC(=O)c1cccc(N(C)C)c1 (stereo not given)	3.9%	?	/	5.4%	?
CCOC(=O)C1CCCN(S(=O)(=O)c2ccc3[nH]c(=O)oc3c2)C1 (stereo not given)	/	-27.2%	6.9%	/	?
C=C1C(=O)c2sccc2C(c2ccc(OC)c(OC)c2)C1COC(C)=O (stereo not given)	/	0.517µM*	/	/	0.231µM*
Cc1cccc(CNc2ncnc3ccc(-c4ccoc4)cc23)c1	0.4%	20.6µM*	4.3%	4.9%	13µM*
COc1cccc(NC(=O)Cn2c(=O)n(CCCCC(=O)NCc3ccccc3Cl)c(=O)c3ccccc32)c1	/	?	4.5%	/	18.4µM*
COc1ccccc1C(=O)Nc1cc(-c2cccc(Br)c2)nn1-c1ccccc1	/	14.6µM*	-2.7%	/	7.31µM*
CCN(CC)CCN(C(=O)c1cc2ccccc2cc1OC)c1nc2ccc(OC)cc2s1	-7.2%	?	16.3%	?	18.4µM*
O=C(c1nc(-c2ccc(Cl)cc2)n2c1CCCCC2)N1CCN(c2ccccc2F)CC1	/	?	12.4%	/	16.4µM*
CC(O)(COc1ccccc1)c1ccc2c(c1)CN(C/C=C/c1ccco1)CCO2 (stereo not given)	/	-10.9%[9.04 µM]	/	/	?
COc1ncc2nc(-c3ccc(Cl)cc3)c(=O)n(C[C@H]3CCCO3)c2n1	5.2%	10.3%	/	-5.5%	-6.1%
CC(C)(C)c1cc(N2CCOCC2)n2ncc(-c3ccc(Cl)cc3)c2n1	-0.3%	?	/	7.1%	13µM*
C=CCn1c(SCC(=O)NNC(=O)Nc2cccc(Cl)c2)nnc1-c1ccccc1	24.0%	-0.3%	/	1.0%	6.7%
CC(C)C(=O)N1CCN(c2ccccc2N)CC1	7.8%	-21.7%	6.1%	3.1%	-2.9%
CCOc1ccc(-c2cn(-c3ccc(C)cc3)c(SCC(=O)Nc3ccc(C)cc3)n2)cc1	/	?	2.5%	/	?
O=C(Nc1ccccc1)c1cc(C2CCCCN2S(=O)(=O)Cc2cccc(C(F)(F)F)c2)on1 (stereo not given)	/	20.6µM*	/	/	?
CC[N+]1(C)CCC(O)(/C=C/c2ccccc2)C(C(=O)/C=C/c2ccccc2)C1 (stereo not given)	/	0.0326µM*	/	/	0.13µM*
Cn1c(N)c(C(=O)CCl)c(=O)n(Cc2ccccc2)c1=O	-23.0%	2.31µM*	3.9%	?	5.8µM*
O=C(NN1C(=O)/C(=C/c2ccc(O)c(O)c2)SC1=S)c1ccccc1	-42.4%	?	8.4%	-25.7%	11.6µM*
SMILES	RORgamma inh	TDP1 cell CPT	TDP1 block	Gal4-VP16 FLuc	DT40 TDP1 no CPT
CCOC(=O)N1CCN(C(=O)COc2ccc(S(=O)(=O)Nc3ccc(OCC)cc3)cc2)CC1	?	?	5.3%	-0.2%[0.365 µM]	23.1µM*
CCC(C)Sc1ccc(-c2nc3cc(C)ccn3c2NC2CCCCC2)cc1 (stereo not given)	/	23.1µM*	3.1%	/	14.6µM*
CCCN(CCC)CCCNC(=O)c1cn(C)c2ccc(S(=O)(=O)N3CCOCC3)cc2c1=O	/	8.1%	0.0%	/	-1.8%
O=C(N/N=C/c1cccc2cccnc12)c1ccccc1O	0.355µM*	5.17µM*	/	0.794µM*	4.11µM*
CC(C)NC(=O)c1ccc2c3n(nc2c1)-c1ccccc1CO3	3.98µM*	?	1.2%	4.47µM*	20.6µM*
O=C(Nc1ccc(C2=NCCN2)cc1)c1ccc(C(=O)Nc2ccc(C3=NCCN3)cc2)c(Cl)c1	29.8%	7.31µM*	11.4%	-3.3%	5.17µM*
CCN1C(=O)/C(=C2/C=Cc3cc(C)ccc3N2CC)N(C)C1=S	12.6µM*	23.1µM*	6.5%	?	20.6µM*
CN1CCc2c(sc(NC(=O)CSc3ccccc3)c2-c2nc3ccccc3s2)C1	/	?	-2.6%	/	20.6µM*
O=C(CN1CCCC1)Nc1ccccc1Cl	-11.3%	-3.4%	-5.1%	-9.5%	0.5%
CCc1cc(-c2n[nH]c(CCC(=O)O)c2-c2nc3ccccc3n2C)c(O)cc1O	-1.8%	-24.7%	0.0%	-9.0%	5.5%
CCOc1ccc(C2c3[nH]c4ccccc4c3CCN2C(=O)CSc2ccccc2)cc1 (stereo not given)	/	?	4.4%	/	20.6µM*
COc1cc(C(=O)N2CCC(C(=O)Nc3cccc(C(C)=O)c3)CC2)cc(OC)c1OC	7.5%	?	5.1%	-1.2%	?
O=C(NC(=S)NNC(=O)c1cnccn1)c1ccc(F)cc1	-35.0%	3.26µM*	6.1%	-5.5%	5.17µM*
Cc1c(C(=O)Nc2ccc(C(=O)Nc3ccccc3)cc2)cccc1[N+](=O)[O-]	-22.5%	-21.7%	15.1%	-13.2%	-10.9%
CNC(=S)NCc1ccc2[nH]c3c(c2c1)CCCC3	17.8µM*	-1.7%	-1.8%	-14.0%	-22.1%
Cc1ccc(-c2nc(-c3ccncc3)no2)cc1C	8.91µM*	-16.4%	3.1%	?	-24.6%
COC(=S)Nc1cccc(C(F)(F)F)c1	?	1.6%	5.1%	?	-19.9%
C[n+]1cccc(Br)c1	/	4.3%	/	/	-17.9%
Cc1ccc(C(=O)N2CCN(c3cc4c(cc3[N+](=O)[O-])n(C)c(=O)n4C)CC2)cc1	-2.6%	?	1.0%	0.4%	?
COc1ccc2oc(C(=O)Nc3cccc(S(=O)(=O)N4CCOCC4)c3)c(C)c2c1	/	?	6.5%	/	?
CCOc1ccc(CCNC(=O)C2CCCN(c3nnc(C)c4c(C)n(-c5ccccc5)nc34)C2)cc1 (stereo not given)	/	20.6µM*	5.6%	/	?
O=C(N1CCCC1)N1CCN(S(=O)(=O)c2ccccc2)CC1	-2.6%	-3.0%	/	0.9%	0.2%
COc1ccc(-n2nc(C(=O)NCC(=O)N3CCN(c4ccccn4)CC3)c3ccccc3c2=O)cc1Cl	-0.4%	11.6µM*	4.6%	-5.6%	11.6µM*
CN(C)c1ccc(/C=[N+]2\C(=O)CC(=O)NC2=O)cc1	/	6.5%	/	/	0.8%
CC(C)Cc1nn2c(=O)cc(COC(=O)c3cccc(NC(=O)c4cccs4)c3)nc2s1	/	?	-6.2%	/	8.2µM*
